Among all 390,000 compounds or so, about 760 (0.19%) were called active. Not shown: some 3% with an inconclusive outcome. Calls follow the shape of the dose curve; as a rule, active = well fitted inhibition curve with a large enough effect; inconclusive = small, poorly fitted or top-dose-only effect; inactive = flat fitted curve, though single readings scatter. Shown is part of a subset that was picked to be rich in actives. Entries that show only a call come without a potency.
Test: qHTS for Inhibitors of Vif-A3F Interactions: qHTS; also: nearly all actives have a fitted effect of over 65% in size
Conditions: HeLa A3F-eYFP + Vif (tagged APOBEC3F with the HIV-1 protein that degrades it), YFP fluorescence increase; series mostly up to 46.1 µM
In short: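 Fluorescence increase (Ex 488/Em 500-530) after overnight compound treatment at 37 deg C flags inhibition of Vif-driven A3F-eYFP loss in stable HeLa A3F-eYFP/Vif cells seeded overnight beforehand.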
For Cc1ccc(CNC(=O)c2ccccc2CCc2ccccc2)cc1, the Potency was “inactive”. With CC(=O)N/C(=N/c1nc(C)cc(C)n1)Nc1ccc(F)cc1F the Potency was “inactive”. With Cc1cc(C)cc(NC(c2nnc(-c3cccc(F)c3)o2)c2ccc(F)cc2Cl)c1 (stereo not drawn) the Potency was “inactive”. In the case of Cc1cccc(-n2c(O)c(C=Nc3ccccc3N)c(=O)[nH]c2=O)c1, the Potency is reported as “inactive”. In the case of N#Cc1nc(/C=C/c2ccc(F)cc2)oc1NCc1ccc(F)cc1, the Potency is reported as “inactive”. In the case of O=C(Cn1nc(C(F)(F)F)c2c1CCCC2)Nc1ccc(Cl)cc1, the Potency is reported as “inactive”. With CCCn1c(NCc2ccccc2F)nc2ccccc21 the Potency was “inactive”. For CCc1cccc(CC)c1NC(=O)Cn1c(=O)c(-c2cc(C)ccc2NC(C)=O)nc2ccccc21, the Potency was “inactive”. With O=c1cc(COc2cccc(C(F)(F)F)c2)nc2sc3c(n12)CCCC3 the Potency was “inactive”. With COc1ccc(-c2noc(CSc3nc(C)cc(=O)[nH]3)n2)cc1OC the Potency was “inactive”. With CCOC(=O)c1cccc(NC(=O)c2cc(S(=O)(=O)N3CCCC(C)C3)cn2C)c1 (stereo not drawn) the Potency was “inactive”. With CC(=O)c1cccc(NC(=O)C2CCCN2S(=O)(=O)c2cccc3nsnc23)c1 (stereo not drawn) the Potency was “inactive”. For Cc1ccc(NC(=O)c2nc(S(=O)(=O)Cc3cccc(C)c3)ncc2Cl)cc1, the Potency was “inactive”. In the case of Cn1ccc2cc(S(=O)(=O)N3CCCC(C(=O)NCc4ccccc4F)C3)ccc21 (stereo not drawn), the Potency is reported as “inactive”. For Fc1ccc(CN2CCc3nc(Nc4ccccc4)ncc3C2)cc1F, the Potency was “inactive”. With CCn1cc2nc(SCc3cccc(F)c3)n(CCc3ccccc3)c(=O)c2n1 the Potency was “inactive”. In the case of COc1cc(NS(=O)(=O)c2cccs2)cc(OC)c1, the Potency is reported as “inactive”. In the case of COc1cc(/C=C(\C#N)c2nc3ccccc3[nH]2)ccc1O, the Potency is reported as 12.6 µM (active). With Cc1nnc(NCc2ccccc2)c2c1nnn2Cc1ccc(F)cc1 the Potency was “inactive”. In the case of Cc1ccc(NC(=O)CSc2nc3c([nH]c4ccccc43)c(=O)n2-c2ccccc2)c(C)c1, the Potency is reported as “inactive”. In the case of COC(=O)c1c(NC(=O)c2cc(=O)c3c(C)cc(C)cc3o2)sc2c1CCCC2, the Potency is reported as “inactive”. For COc1ccc(-c2nc3cnccn3c2NC2CCCCC2)cc1-c1cccc(Cl)c1, the Potency was 22.4 µM (active). In the case of Cc1ccc(Cn2c(CCCNC(=O)C3CCCCC3)nc3ccccc32)cc1, the Potency is reported as “inactive”. With CNC(=S)N/N=C/c1ccc(N2CCOCC2)s1 the Potency was 1.12 µM (active). With O=C(NC(=S)N1CCc2ccccc21)c1ccco1 the Potency was 11.2 µM (active). With Cc1cc(C)cc(NS(=O)(=O)c2cc3c(cc2C)NC(=O)CO3)c1 the Potency was “inactive”. For Cc1ccccc1CN1CCC(CNC(=O)c2cc3ccc4cccnc4c3[nH]2)CC1, the Potency was “inactive”. In the case of O=C(Nc1ccccc1F)C(c1ccccc1)N1Cc2ccccc2C1=O (stereo not drawn), the Potency is reported as “inactive”. In the case of COc1ccc(CNC(=O)c2cc3cccc(OC)c3oc2=O)cc1, the Potency is reported as “inactive”. In the case of CCC(=O)N1CCc2cc(S(=O)(=O)NC(Cc3ccccc3)C(=O)NCc3ccccc3)ccc21 (stereo not drawn), the Potency is reported as “inactive”. With O=C(COc1ccccc1)NCc1ccc2c(c1)CCN2C(=O)c1ccc(F)cc1 the Potency was “inactive”. For Cc1ccc(-c2cc(C(=O)Oc3ccccc3Cl)no2)cc1C, the Potency was “inactive”. In the case of Cc1cn(C)c(CC(=O)NCc2ccc(Cl)cc2)c1C(=O)O, the Potency is reported as “inactive”. With Cc1ccc(CNC(=O)c2cccc3c2C(=O)c2ccc(N4CCC(C)CC4)cc2S3(=O)=O)cc1 the Potency was 12.6 µM (active). In the case of CC1=C(c2ccc(Cl)cc2)S(=O)(=O)N=C1N1CCN(c2cc(C)ccc2C)CC1, the Potency is reported as “inactive”. For O=C(NCc1ccccc1)c1ccc2c(c1)nc1n2CCCCC1, the Potency was “inactive”. For Cc1cccc(-c2nnc(SCC(=O)N3CCCc4ccccc43)o2)c1, the Potency was “inactive”. In the case of CCCCN(CC)C(=O)c1c[nH]c2ccc(S(=O)(=O)Nc3cccc(OC)c3)cc2c1=O, the Potency is reported as “inactive”. With N#CCSc1ccccc1NC(=O)CN1C(=O)NC(CCc2ccccc2)C1=O (stereo not drawn) the Potency was 25.1 µM (active). In the case of CCCCN(CC)CCCNC(=O)c1nn(C)c2c1CS(=O)(=O)c1ccccc1-2, the Potency is reported as “inactive”. For COc1ccc2c(c1)c(=O)c(S(=O)(=O)c1ccc(F)cc1)cn2CC(=O)Nc1ccc(C)cc1C, the Potency was “inactive”. In the case of CCCCOc1ccc(NC(=O)c2cc3c(n(-c4ccc(Cl)cc4)c2=O)CCCC3=O)cc1, the Potency is reported as “inactive”. For CCOc1ccccc1N(C)C(=O)c1cc2c(s1)-c1ccccc1OC2, the Potency was “inactive”. For Cn1c(=O)c2c(SCC(=O)NCC3CCCO3)nc(-c3ccccc3F)nc2n(C)c1=O (stereo not drawn), the Potency was “inactive”. For Cc1ccccc1Cn1nc(C)c(NC(=O)c2cc(-c3ccc(F)cc3)on2)c1C, the Potency was “inactive”. For O=c1c2cccnc2n(Cc2cccc(F)c2)c(=O)n1Cc1ccccc1Cl, the Potency was “inactive”. For COc1ccc(/C=C/c2nc(C#N)c(NCc3ccc(F)cc3)o2)cc1OC, the Potency was “inactive”. For Cc1nn2c(=O)cc(COC(=O)CNC(=O)c3ccc(F)cc3)nc2s1, the Potency was “inactive”. For Cc1ccc(NC2=C(c3ccc(C(F)(F)F)cc3)C(=O)c3ccccc32)cc1F, the Potency was “inactive”. For Fc1ccc(CSc2nc(NCc3ccccc3)c3ccccc3n2)cc1, the Potency was “inactive”. In the case of Cc1cc(C(=O)Nc2cccc(C(F)(F)F)c2)c2c(C)nn(-c3cccc(F)c3)c2n1, the Potency is reported as “inactive”. For NNC(=O)c1oc2nc(-c3ccccc3)cc(-c3ccco3)c2c1N, the Potency was 11.2 µM (active). For O=C1C(Cl)=C(Oc2ccccc2)C(=O)c2ccccc21, the Potency was 10 µM (active). With CCc1nnc(SCc2c(F)cccc2Cl)c2cc3sccc3n12 the Potency was “inactive”. In the case of CCOC(=O)c1nnn(CC(=O)Nc2cccc(F)c2)c1C(=O)OCC, the Potency is reported as “inactive”. In the case of Cn1c(C(=O)Nc2cccc(C(F)(F)F)c2)cc2c(=O)n3ccccc3nc21, the Potency is reported as “inactive”. In the case of Cc1ccccc1NC(=O)COc1cccc2c1CCNC2=O, the Potency is reported as “inactive”. In the case of CCCN(CCC)c1c([N+](=O)[O-])c(=O)oc2ccccc12, the Potency is reported as “inactive”. In the case of O=C(COc1ccc(Cl)cc1)Nc1ccccc1OCc1cc(=O)n2ccccc2n1, the Potency is reported as “inactive”. With CCc1cnc2c(c1SCC(=O)c1ccccc1)c(=O)n(C)c(=O)n2C the Potency was “inactive”. For O=C(NCc1ccco1)C1CCCN(S(=O)(=O)c2cccc3nonc23)C1 (stereo not drawn), the Potency was “inactive”. For CCCCOc1ccc(C(=O)N2CC(=O)Nc3ccc(Br)cc3C2c2ccc(F)cc2)cc1 (stereo not drawn), the Potency was “inactive”. With CCN(CCCNC(=O)CSc1cc(=O)n(C)c2cc(Cl)ccc12)c1cccc(C)c1 the Potency was “inactive”. In the case of Fc1ccc(-c2nn(-c3ccccc3Cl)c3c2cnc2ccccc23)cc1, the Potency is reported as “inactive”. With CCOc1cc(C(=O)NCCc2csc3nc(-c4ccc(C)cc4)nn23)cc(OCC)c1OCC the Potency was “inactive”. For COc1cc(CN(C(=O)c2ccccc2Br)c2ccccn2)cc(OC)c1OC, the Potency was “inactive”. In the case of COC(=O)c1ccccc1NC(=O)c1ccc(COc2ccccc2Cl)o1, the Potency is reported as “inactive”. With Cc1cccc(Cn2c(SCc3ccc(C(=O)N4CCC(C)CC4)cc3)nc3ccncc32)c1 the Potency was “inactive”. For COc1ccc(C2CC(c3cccs3)=Nc3ccccc3S2)cc1OC (stereo not drawn), the Potency was “inactive”. For CCOC(=O)c1ccc(NC(=O)CC2C(=O)N(c3cccc(OC)c3)C(=O)N2C2CCCCC2)cc1 (stereo not drawn), the Potency was “inactive”. With CC(=O)c1ccc(NC(c2ccc(F)cc2)c2nnc(-c3ccccc3)o2)cc1 (stereo not drawn) the Potency was “inactive”. For Cc1ccc(-n2nc(CO)c(C(=O)NCCc3ccccc3)n2)cc1, the Potency was “inactive”. With NS(=O)(=O)c1ccc(NC(=O)COc2ccc(S(=O)(=O)NC3CCCCC3)cc2)cc1 the Potency was “inactive”. In the case of CC(=O)c1cccc(NC(=O)C2CCCN(S(=O)(=O)c3cccc4nonc34)C2)c1 (stereo not drawn), the Potency is reported as 31.6 µM (active). With Cc1cc(C)c(/C=C2\C(=O)Nc3ccccc32)[nH]1 the Potency was 12.6 µM (active). In the case of Cc1ccc(CNC(=O)CCc2c(C)nn(-c3ccc(N4CCCC4)nn3)c2C)cc1, the Potency is reported as “inactive”. In the case of CCCOc1ccc(-c2cccc(NS(=O)(=O)c3ccccc3)c2)nn1, the Potency is reported as “inactive”. In the case of O=C(Nc1cccc2c1N(C(=O)c1ccco1)CCC2)c1ccco1, the Potency is reported as “inactive”. In the case of CCN(CC)C(=O)CSC(Nc1cccc(F)c1)=C(C#N)C#N, the Potency is reported as 10 µM (active). With CCOc1ccc(NC(=O)c2c(NC(=O)Cc3ccccc3)sc3c2CCCCC3)cc1 the Potency was “inactive”. With Cc1ncc(CO)c(/C=N/NC(=O)c2cccc(S(=O)(=O)N3CCCC3)c2)c1O the Potency was “inactive”. In the case of CCOC(=O)c1cccc(NC(=O)c2cc(CN3CCCC3)on2)c1, the Potency is reported as “inactive”. For O=C(N/C(=C/c1ccc(Cl)cc1)C(=O)N1CCCCC1)c1ccco1, the Potency was “inactive”. With O=C1c2ccccc2S(=O)(=O)c2cc(N3CCN(c4ccccn4)CC3)ccc21 the Potency was “inactive”. With CCC1CN(S(=O)(=O)c2cc(-c3cc(C)no3)ccc2C)c2cc(C)ccc2O1 (stereo not drawn) the Potency was “inactive”. For Cc1ccc(-c2noc(-c3nnn(-c4cccc(C(F)(F)F)c4)c3N)n2)cc1, the Potency was “inactive”. For COc1cccc(/C=N/NC(=O)c2[nH]nc3c2CCc2ccccc2-3)c1O, the Potency was 25.1 µM (active). For O=C(Nc1ccc(Br)cc1)c1cc2nc(-c3ccccc3)cc(-c3ccccc3)n2n1, the Potency was “inactive”. In the case of CCOC(=O)c1cc2n(c1N)-c1ccccc1C2=O, the Potency is reported as 7.08 µM (active). With CCOc1ccc(S(=O)(=O)c2cn(Cc3ccc(OC)cc3)c3ccc(F)cc3c2=O)cc1 the Potency was “inactive”. In the case of O=C(Nc1ccc(S(=O)(=O)N2CCC(c3nc4ccccc4s3)CC2)cc1)c1ccccc1F, the Potency is reported as “inactive”. For C[n+]1ccc(/C=C/c2c[nH]c3ccccc23)cc1, the Potency was 10 µM (active). With Cc1ccc2nc(COc3ccccc3NC(=O)Nc3ccc(F)c(Cl)c3)cc(=O)n2c1 the Potency was “inactive”. For CC(C)c1ccc(NC(=O)c2ccc(Cn3nc(N4CCN(c5ccccc5)CC4)ccc3=O)o2)cc1, the Potency was “inactive”. With Cc1ccc(COC(=O)CN2C(=O)NC3(CCCC3)C2=O)cc1 the Potency was “inactive”. With CCc1ccc(N2C(=O)CN(S(=O)(=O)CC)CC2(C)C(=O)NC2CCCCC2)cc1 (stereo not drawn) the Potency was “inactive”. For CCCN1CCN(CCCNC(=O)Cn2nc(CC)n3c(cc4occc43)c2=O)CC1, the Potency was “inactive”. In the case of COc1ccccc1NC(=O)CSc1oc(-c2ccco2)nc1S(=O)(=O)c1ccc(Br)cc1, the Potency is reported as “inactive”.

— PubChem BioAssay AID602313 (National Center for Advancing Translational Sciences (NCATS), 2012)
Potency is read from the fitted curve at half-maximal effect.
